Measured values published in PubChem BioAssay (NCI).
This is part of a sample that, as a whole, favours compounds with a hit. Of some 83,000 tested, about 20% had one in any assay.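 Compound tested at a single concentration for 48 hours in 96-well plates; a percent growth value below 10 was scored as active.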 A number with no mark means an inactive call. The source made the active and inactive calls.

Experiments:
Assay in all cases: NCI-60 one-dose screen, 48 h (100 = growth as untreated, 0 = no growth, -100 = all killed)
Settings in all cases: 10 µM unless noted
[1] = test system: NCI-H23 lung
[2] = test system: NCI-H226 lung
[3] = test system: NCI-H322M lung
[4] = test system: HOP-62 NSCLC
[5] = test system: NCI-H460 lung
[6] = test system: HOP-92 NSCLC
[7] = test system: NCI-H522 lung
[8] = test system: A549/ATCC NSCLC
[9] = test system: 786-0 renal
[10] = test system: COLO 205 colon
[11] = test system: DU-145 prostate
[12] = test system: K-562 leukemia
[13] = test system: MALME-3M melanoma
[14] = test system: MDA-MB-231 breast
[15] = test system: RXF 393 renal
[16] = test system: SF-268 CNS
[17] = test system: SF-295 CNS
[18] = test system: SF-539 CNS
[19] = test system: UACC-257 melanoma
[20] = test system: M14 melanoma

SMILES	growth [1] [%]	growth [2] [%]	growth [3] [%]	growth [4] [%]	growth [5]	growth [6] [%]	growth [7] [%]	growth [8] [%]	growth [9] [%]	growth [10]	growth [11] [%]	growth [12] [%]	growth [13] [%]	growth [14] [%]	growth [15] [%]	growth [16] [%]	growth [17] [%]	growth [18] [%]	growth [19]	growth [20] [%]
Cc1ccc(C)c2c1CCC2=O	95.4	91.4	101	93.2	97.4%	94.7	96.7	114	99.6	114%	102	133	103	117	87.9	96.8	91.6	95.6	107%	95.7
Nc1ccccc1SC1CC(=O)N(c2ccc(Cl)c(Cl)c2)C1=O (stereo not given)	104	106	128	96.6	117%	101	117	99.9	93.9	127%	113	122	177	94.4	130	97.6	127	83.1	-6.15% (active)	94.8
O=[n+]1ccn([O-])c2ccccc21	96	89.8	104	95	102%	78.6	118	113	103	100%	105	109	98.3	94.6	89.5	95.8	107	99.1	133%	96.7
COc1cc(C(=O)NC(=S)NCc2ccncc2)cc(OC)c1OC	91.8	86.4	89.5	107	110%	89.2	56.7	99	97.5	95.3%	103	86.2	104	114	95.8	102	96.5	95.8	103%	106
O=C(OCC1CCCO1)c1ccc([N+](=O)[O-])cc1 (stereo not given)	105	92.5	100	92.6	95.5%	91.8	94.2	90.9	91	103%	113	111	106	106	102	106	102	102	85.5%	101
CCOC(=O)C(C#N)=C1CCN(C)CC1	94.3	111	107	104	111%	97.9	105	101	110	108%	123	116	124	119	115	102	103	105	93.9%	105
CC1(C)C2CCC1(C)C1(C2)OCCS1 (stereo not given)	95.6	92.7	99.6	101	106%	102	102	99	97.4	118%	103	96.5	94.6	100	96	93.8	92.2	94.1	102%	113
CCOC(=O)c1cc(C)[nH]c(=O)c1C#N	97.5	101	93.6	97.3	114%	104	74.4	98.5	100	114%	113	82.6	123	116	98.1	105	93.5	95.6	93%	102
OC(CBr)CCBr (stereo not given)	105	110	101	97.2	102%	102	96.5	90.8	103	105%	110	100	85.6	104	109	104	94	96.3	87.8%	104
CC(C)N(CCCC#N)C(C)C	104	114	104	98.6	105%	85.8	108	93.9	100	110%	107	104	109	102	103	103	100	97.9	89.2%	107
c1ccc2[nH]c(Cc3nc4ccccc4[nH]3)nc2c1	107	112	93.1	99.2	111%	85	103	103	117	105%	109	126	89	106	114	131	101	105	111%	94.3
O=S(=O)(O)C(C(I)I)S(=O)(=O)O	95.4	98.7	107	109	105%	106	108	104	110	110%	106	105	107	126	104	100	113	99.8	102%	109
O=C(O)CSCC(=O)Nc1cc(C(F)(F)F)ccc1Cl	111	109	103	105	134%	104	99.9	106	107	121%	128	102	105	112	128	94.5	103	101	103%	103
Cc1onc(-c2c(F)cccc2Cl)c1-c1ncc(-c2ccc(Br)cc2)o1	42.1	73.1	61.9	59.3	4.75% (active)	61.3	41.9	41.7	10.7	49.6%	50	24	45.2	52.3	58.7	43.1	36.4	39.6	23.7%	54.3
COc1ccc(C(=O)C(=O)c2ccccc2)cc1	94	91.9	93.8	102	104%	90.7	97.2	104	103	112%	113	111	101	101	92.9	105	96.6	117	111%	106
Cc1cc(Cc2ccccc2)c(O)c(Cc2ccccc2)c1	82.5	85.9	97.3	85.5	99.4%	90	78	76.5	86.6	106%	103	82.6	103	91.6	88.2	93.4	101	101	93.4%	91.5
CCCCCCCCCCCCCCCCCCSC(=N)N	63.5	84.1	88	81.6	52.7%	11.1	90.1	80.6	61.9	3.95% (active)	59.2	40.4	82.8	29.5	71.5	60.8	80.9	86.6	80.5%	60
